Data taken from PubChem BioAssay (NCI).
Compounds without any hit were thinned out: in the full panel of roughly 83,000, 20% have a hit.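 Each cell line was grown in a 96-well plate and treated with one concentration of compound for 48 hours. Values below 10 were considered active.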 Values without a mark were called inactive. Calls of active or inactive are those of the source.

Each compound was assayed on NCI-H322M lung (assay: NCI-60 one-dose screen, 48 h (100 = growth as untreated, 0 = no growth, -100 = all killed)). Conditions: 10 µM unless noted.

Going from `CC/C(=C/c1cc(OC)ccc1O)c1ccc2cc(OC)ccc2[o+]1` to `O=C(O)c1ccc(-n2cc(CNc3cc(F)c(F)c(F)c3)c(-c3cccc(F)c3)n2)cc1`, the growth rises from 84.2% to 97.2%.

Compound `C=CCn1c(SCC(=O)Nc2ccc(C(=O)/C=C/c3cccc([N+](=O)[O-])c3)cc2)nnc1-c1c[nH]c2ccccc12` has a growth of 91.2%.

What follows are compounds tested on HOP-62 NSCLC in the same assay as above. Conditions: 10 µM unless noted.

First: CCCCCc1ccc(S(=O)(=O)Nc2cc(-c3csc(NC(=O)CN4CCN(CCO)CC4)n3)ccc2OC)cc1
Second: CCCCCc1ccc(S(=O)(=O)Nc2cccc(-c3csc(NC(=O)CN4CCN(CCO)CC4)n3)c2)cc1
The growth of the first is lower: 78.7% for the first, 92.9% for the second.

Going from `N/C(=N\C(N)=N\c1nc2ccccc2s1)c1ccc(C(F)(F)F)cc1` to `O=C(Cn1cc(-c2ccccc2)nn1)Nc1nc(-c2ccc(Cl)cc2)cs1`, the growth rises from 91% to 108%.

First: CCn1c(SCC(=O)Nc2cccc(C(=O)/C=C/c3ccc(Br)cc3)c2)nc2ccccc2c1=O
Second: C=CCn1c(SCC(=O)Nc2ccc(C(=O)/C=C/c3ccc(Br)cc3)cc2)nnc1-c1c[nH]c2ccccc12
The growth of the first is higher: 98.8% for the first, 92.7% for the second.

Going from `O=S(=O)(NCCCNc1nccc(-c2[nH]c(-c3ccccc3)nc2-c2ccc(Cl)c(O)c2)n1)c1ccc(Br)cc1` to `COc1ccc(S(=O)(=O)NCCCNc2nccc(-c3[nH]c(-c4ccccc4)nc3-c3ccc(Cl)c(O)c3)n2)cc1`, the growth rises from 46.7% to 91.7%.

Compared with `CS(=O)(=O)Nc1cc(-c2ccc3ncc(C#N)c(N[C@H](CO)c4ccccc4)c3c2)cnc1Cl`, `COc1ccc(NC(=O)CSc2nnc(-c3ccc4nc(-c5ccccc5)[nH]c4c3)o2)cc1` is higher in growth: 46.8% for the first, 101% for the second.

Going from `Cn1ccnc1C(=O)/C=C/c1ccc(CNC(=O)c2ccc(Cl)cc2)cc1` to `C=CCn1c(SCC(=O)Nc2ccc(C(=O)/C=C/c3ccc(Cl)cc3)cc2)nnc1-c1c[nH]c2ccccc12`, the growth rises from 16.3% to 88.8%.

Compared with `Nc1cc(F)ccc1NC(=O)c1ccc(NC(=O)C/C=C/c2cccnc2)cc1`, `C=CCn1c(SCC(=O)Nc2ccc(C(=O)/C=C/c3cccc([N+](=O)[O-])c3)cc2)nnc1-c1c[nH]c2ccccc12` is higher in growth: 48.7% for the first, 106% for the second.

First: CCOC(=O)C1=NNC(c2ccc(Cl)cc2)C1C(=O)N1C(=S)NC(=O)C1CC(C)C (stereo unspecified)
Second: CCOC(=O)C(=O)CC(=O)N1C(=S)NC(=O)C1CC(C)C (stereo unspecified)
The growth of the first is lower: 92.8% for the first, 101% for the second.

Going from `N=c1c2cc(-c3ccccc3)oc2ncn1/N=C/c1ccc(Br)cc1` to `CCn1c2ccccc2c2cc(-n3nncc3-c3ccccc3)ccc21`, the growth falls from 73.7% to 66%.

Going from `Cc1ccc(NC(=O)c2ccc(CN3CCN(C)CC3)cc2)cc1Oc1ccc(-c2[nH]nc3ncnc(N)c23)cc1` to `COc1ccc(Cn2cc3c(c2-c2cc(OC)c(OC)c(OC)c2)CCc2c(CN4CCCC4)noc2-3)cc1`, the growth falls from 104% to 33.8%.

First: c1ccc(C(c2nc3ncncc3[nH]2)N2CSc3nc4ccccc4n3C2)cc1 (stereo unspecified)
Second: O=C(CSc1nc2ccccc2c(=O)n1-c1ccc(Cl)cc1)N/N=C/c1ccc(N2CCCCC2)cc1
The growth of the first is higher: 96.6% for the first, 18.4% for the second.

Compared with `CC1=CC(=O)C2=C(C)CC(OC(=O)CCc3ccccc3)[C@@H]3[C@H](OC(=O)[C@@H]3C)[C@@H]12` (stereo partly specified), `CCC(CC)N1C(=O)/C(=c2\sc3n(c2=O)NC2C(N=3)N(CC)C(=O)N2CC)c2ccccc21` (stereo unspecified) is lower in growth: 102% for the first, 73.2% for the second.

Compared with `O=C(Nc1ccc(F)c(F)c1)c1cc(-c2ccc(F)cc2F)ccc1O`, `O=C(O)c1ccc(-n2cc(CNc3cc(F)c(F)c(F)c3)c(-c3cccc(F)c3)n2)cc1` is higher in growth: 19% for the first, 114% for the second.

First: COc1c(N2CC3CCCNC3C2)c(F)cc2c(=O)c(C(=O)N/N=C/c3ccc(N(C)C)cc3)cn(C3CC3)c12 (stereo unspecified)
Second: Cc1c(Cl)cccc1S(=O)(=O)Nc1ccc2c(c1)C(=O)N(C1CCC(=O)NC1=O)C2=O (stereo unspecified)
The growth of the first is higher: 91.9% for the first, 73.5% for the second.

Going from `CC(=O)C1=C(C)NC(NN)=NC1c1cccc(Cl)c1` (stereo unspecified) to `NC(=O)c1c(NC(=O)c2ccc(F)cc2F)sc2c1CCC(=O)C2`, the growth rises from 99.2% to 104%.

First: COc1cc(Cn2cc3c(c2)-c2onc(CN4CCCC4)c2CC3)cc(OC)c1OC
Second: COc1cc(Cn2cc3c(c2)-c2onc(CN4CCOCC4)c2CC3)cc(OC)c1OC
The growth of the first is lower: 92.8% for the first, 95.6% for the second.

Going from `O=C1Nc2ccccc2/C1=C/c1ccc(CO)n1-c1ccc(Cl)cc1` to `Cc1ccc(-n2c(/C=C3\C(=O)Nc4ccccc43)ccc2CO)cc1`, the growth rises from 59.7% to 72.8%.

First: Clc1cccc(/C=N/Nc2nc(N/N=C/c3cccc(Cl)c3Cl)nc(N3CCCCC3)n2)c1Cl
Second: CC/C(=C/c1cc(OC)ccc1O)c1ccc2cc(OC)ccc2[o+]1
The growth of the first is higher: 98.2% for the first, 69.8% for the second.

With `CS(=O)(=O)Nc1cc(-c2ccc3ncc(C#N)c(Nc4cccc(Cl)c4F)c3c2)cnc1Cl` the growth was -8.87% (active).
In the case of `CCOP(=O)(OCC)OC[C@]12CCC(C)(C)C=C1[C@H]1CC[C@@H]3[C@@]4(C)CC[C@H](OP(=O)(OCC)OCC)C(C)(C)[C@@H]4CC[C@@]3(C)[C@]1(C)CC2`, the growth is reported as -38.3% (active).
